Measured values: the supplement of paper PMC10849652
Of roughly 7,900 targets only a part is listed; those with a hit were picked by preference. About 0.6% of all pairs of compound and target were hits. Values without a mark were called inactive.

Experiments:
Experiment in all cases: log2 fold change, soluble protein after heating vs DMSO (PISA); higher = thermal stabilisation; K562 cells, 10 uM, 30 min; active = over 0.2 and 3.5 SD of the protein, either way, in both replicates (recomputed)
[1] = compound: CS(=O)(=O)c1ccc(-c2cnc(N)c(C(=O)Nc3ccccc3)n2)cc1
In short: (§1)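 For each measurement, 10 μM compound was applied for 30 min to K562 cells at 2×10^6 cells/mL. Aliquots were heated for 3 min across 48°C-58°C, pooled, and extracted in PBS with 0.5% NP-40 at 4°C; the supernatant after 21,000xg for 90 min was soluble protein. This was quantified by TMTpro 16plex LC-MS/MS with channel sums equalised, and thermal stability was reported relative to control samples from duplicates, on a log2 fold-change scale.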

[2] = compound: C[C@@H](Oc1cc(-c2cnn(C3CCNCC3)c2)cnc1N)c1c(Cl)ccc(F)c1Cl [crizotinib]
In short: as §1

[3] = compound: C[C@@H]1COCCN1C2=NC(=NC(=C2)C3(CC3)S(=O)(=O)C)C4=C5C=CNC5=CC=C4
In short: as §1

[4] = compound: C[C@H](C1=CC=C(C=C1)C(=O)NC2=C3C=CNC3=NC=C2)N
In short: as §1

[5] = compound: C[C@H](Nc1ncnc2nc[nH]c12)c1cc2cccc(Cl)c2c(=O)n1-c1ccccc1 [duvelisib]
In short: as §1

[6] = compound: Cc1cc(Nc2cc(CN3CCOCC3)c3nc(C)c(Cc4ccc(Cl)cc4F)n3n2)n[nH]1 [gandotinib]
In short: as §1

[7] = compound: Cc1cc(Nc2cc(N3CCN(C)CC3)nc(Sc3ccc(NC(=O)C4CC4)cc3)n2)n[nH]1 [tozasertib]
In short: as §1

[8] = compound: Cc1cc(SCc2sc(-c3ccc(C(F)(F)F)cc3)nc2C)ccc1OCC(=O)O
In short: as §1

[9] = compound: Cc1ccc(-n2nc(C(C)(C)C)cc2NC(=O)Nc2ccc(OCCN3CCOCC3)c3ccccc23)cc1 [doramapimod]
In short: as §1

[10] = compound: Cc1ccc(C(=O)N(CCCN)[C@@H](c2nc3cc(Cl)ccc3c(=O)n2Cc2ccccc2)C(C)C)cc1 [ispinesib]
In short: as §1

[11] = compound: Cc1ccc(NC(=O)c2ccc(CN3CC[C@H](N(C)C)C3)c(C(F)(F)F)c2)cc1Nc1nccc(-c2cncnc2)n1 [bafetinib]
In short: as §1

[12] = compound: Cc1cccc(CC(=O)N2CCc3c2ccc(-c2cn(C)c4ncnc(N)c24)c3F)n1
In short: as §1

[13] = compound: Cc1cn(-c2cc(NC(=O)c3ccc(C)c(Nc4nccc(-c5cccnc5)n4)c3)cc(C(F)(F)F)c2)cn1 [nilotinib]
In short: as §1

[14] = compound: Cc1nc(Nc2n[nH]c3c2CN(C(=O)N[C@H](CN(C)C)c2ccccc2)C3(C)C)c2sccc2n1
In short: as §1

[15] = compound: Cc1nc(Nc2ncc(C(=O)Nc3c(C)cccc3Cl)s2)cc(N2CCN(CCO)CC2)n1 [dasatinib]
In short: as §1

[16] = compound: Cc1ncc(-c2ccnc(Nc3ccc(S(C)(=O)=O)cc3)n2)n1C(C)C
In short: as §1

[17] = compound: Cn1cc(-c2ccc3c(c2)CCN3C(=O)Cc2cccc(C(F)(F)F)c2)c2c(N)ncnc21
In short: as §1

[18] = compound: Cn1cc(-c2ccc3nnc(C(F)(F)c4ccc5ncccc5c4)n3n2)cn1
In short: as §1

[19] = compound: Cn1cncc1[C@@](N)(c1ccc(Cl)cc1)c1ccc2c(c1)c(-c1cccc(Cl)c1)cc(=O)n2C [tipifarnib]
In short: as §1

[20] = compound: FC(F)(F)c1ccc(/C=C/c2nc(COc3ccc(CCCCn4ccnn4)cc3)co2)cc1 [mubritinib]
In short: as §1

Chain of UniProt Q16891 (Q16891 whole entry, looked up): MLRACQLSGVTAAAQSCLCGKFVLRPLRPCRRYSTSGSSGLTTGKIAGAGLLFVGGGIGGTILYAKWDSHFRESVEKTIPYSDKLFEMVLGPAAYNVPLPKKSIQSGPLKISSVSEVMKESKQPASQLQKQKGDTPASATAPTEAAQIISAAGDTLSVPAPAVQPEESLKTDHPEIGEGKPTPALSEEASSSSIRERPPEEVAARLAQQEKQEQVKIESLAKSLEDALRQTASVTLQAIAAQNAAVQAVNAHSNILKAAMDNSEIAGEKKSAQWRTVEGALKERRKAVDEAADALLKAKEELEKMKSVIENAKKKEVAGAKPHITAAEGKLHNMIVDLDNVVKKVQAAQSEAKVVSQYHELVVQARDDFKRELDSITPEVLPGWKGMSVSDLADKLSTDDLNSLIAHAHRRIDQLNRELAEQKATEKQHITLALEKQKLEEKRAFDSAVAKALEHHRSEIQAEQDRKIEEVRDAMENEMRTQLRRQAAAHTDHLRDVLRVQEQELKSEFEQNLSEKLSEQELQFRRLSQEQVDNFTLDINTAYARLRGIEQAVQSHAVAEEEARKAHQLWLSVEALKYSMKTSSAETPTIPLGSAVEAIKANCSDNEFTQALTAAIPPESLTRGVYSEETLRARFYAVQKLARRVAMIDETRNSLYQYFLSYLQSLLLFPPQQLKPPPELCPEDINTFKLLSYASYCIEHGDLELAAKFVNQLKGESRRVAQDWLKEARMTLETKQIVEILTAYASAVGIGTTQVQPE
Chain of UniProt Q96PC5 (Q96PC5 whole entry, looked up): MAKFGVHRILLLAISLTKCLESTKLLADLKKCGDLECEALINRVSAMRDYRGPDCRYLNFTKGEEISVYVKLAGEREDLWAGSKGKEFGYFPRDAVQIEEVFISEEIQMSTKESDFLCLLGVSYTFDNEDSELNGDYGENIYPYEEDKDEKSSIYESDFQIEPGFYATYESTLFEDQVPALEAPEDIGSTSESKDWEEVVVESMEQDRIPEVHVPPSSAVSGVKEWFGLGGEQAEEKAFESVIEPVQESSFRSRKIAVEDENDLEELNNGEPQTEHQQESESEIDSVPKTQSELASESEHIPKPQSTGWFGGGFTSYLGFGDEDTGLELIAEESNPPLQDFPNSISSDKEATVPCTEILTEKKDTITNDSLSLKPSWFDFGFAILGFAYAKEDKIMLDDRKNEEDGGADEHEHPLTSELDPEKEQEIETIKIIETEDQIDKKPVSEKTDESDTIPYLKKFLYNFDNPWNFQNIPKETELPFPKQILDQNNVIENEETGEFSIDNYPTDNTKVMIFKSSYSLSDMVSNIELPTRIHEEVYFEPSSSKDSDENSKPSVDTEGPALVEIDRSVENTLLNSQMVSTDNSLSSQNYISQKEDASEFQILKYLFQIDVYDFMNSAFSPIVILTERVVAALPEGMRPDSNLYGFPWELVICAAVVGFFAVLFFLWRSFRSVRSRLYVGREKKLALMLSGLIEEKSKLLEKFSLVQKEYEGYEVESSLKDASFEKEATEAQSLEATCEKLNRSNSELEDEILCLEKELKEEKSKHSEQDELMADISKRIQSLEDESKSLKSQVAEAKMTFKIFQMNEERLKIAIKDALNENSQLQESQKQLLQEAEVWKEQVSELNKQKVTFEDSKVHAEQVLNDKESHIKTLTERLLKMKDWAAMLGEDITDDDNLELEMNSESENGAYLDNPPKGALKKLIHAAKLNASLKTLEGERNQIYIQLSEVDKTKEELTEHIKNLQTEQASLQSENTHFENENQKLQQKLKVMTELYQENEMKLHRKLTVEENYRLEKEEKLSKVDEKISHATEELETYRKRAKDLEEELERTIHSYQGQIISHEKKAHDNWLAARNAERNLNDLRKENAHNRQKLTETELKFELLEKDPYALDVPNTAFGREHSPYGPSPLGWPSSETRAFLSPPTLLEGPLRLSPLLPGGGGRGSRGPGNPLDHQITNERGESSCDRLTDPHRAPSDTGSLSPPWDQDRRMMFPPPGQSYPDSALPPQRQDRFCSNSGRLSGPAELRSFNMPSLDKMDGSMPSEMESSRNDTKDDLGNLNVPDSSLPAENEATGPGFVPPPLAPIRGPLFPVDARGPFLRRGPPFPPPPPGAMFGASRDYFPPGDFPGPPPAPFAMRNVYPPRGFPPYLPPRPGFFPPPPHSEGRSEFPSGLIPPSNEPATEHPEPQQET
Chain of UniProt O43766 (O43766 whole entry, looked up): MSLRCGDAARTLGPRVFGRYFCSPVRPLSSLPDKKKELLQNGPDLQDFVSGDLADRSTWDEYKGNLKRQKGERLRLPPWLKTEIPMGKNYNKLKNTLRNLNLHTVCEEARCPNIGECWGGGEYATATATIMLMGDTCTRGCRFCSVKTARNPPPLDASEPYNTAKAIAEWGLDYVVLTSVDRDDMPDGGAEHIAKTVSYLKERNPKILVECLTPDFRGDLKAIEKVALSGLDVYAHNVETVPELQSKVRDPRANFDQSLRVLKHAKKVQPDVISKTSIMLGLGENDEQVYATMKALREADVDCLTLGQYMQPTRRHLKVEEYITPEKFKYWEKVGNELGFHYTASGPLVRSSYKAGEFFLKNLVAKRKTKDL
Chain of UniProt P14174 (P14174 whole entry, looked up): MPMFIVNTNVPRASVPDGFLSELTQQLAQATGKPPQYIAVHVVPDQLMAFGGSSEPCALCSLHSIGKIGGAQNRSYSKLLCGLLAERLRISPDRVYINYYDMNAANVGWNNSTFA
Chain of UniProt Q9Y6R4 (Q9Y6R4 whole entry, looked up): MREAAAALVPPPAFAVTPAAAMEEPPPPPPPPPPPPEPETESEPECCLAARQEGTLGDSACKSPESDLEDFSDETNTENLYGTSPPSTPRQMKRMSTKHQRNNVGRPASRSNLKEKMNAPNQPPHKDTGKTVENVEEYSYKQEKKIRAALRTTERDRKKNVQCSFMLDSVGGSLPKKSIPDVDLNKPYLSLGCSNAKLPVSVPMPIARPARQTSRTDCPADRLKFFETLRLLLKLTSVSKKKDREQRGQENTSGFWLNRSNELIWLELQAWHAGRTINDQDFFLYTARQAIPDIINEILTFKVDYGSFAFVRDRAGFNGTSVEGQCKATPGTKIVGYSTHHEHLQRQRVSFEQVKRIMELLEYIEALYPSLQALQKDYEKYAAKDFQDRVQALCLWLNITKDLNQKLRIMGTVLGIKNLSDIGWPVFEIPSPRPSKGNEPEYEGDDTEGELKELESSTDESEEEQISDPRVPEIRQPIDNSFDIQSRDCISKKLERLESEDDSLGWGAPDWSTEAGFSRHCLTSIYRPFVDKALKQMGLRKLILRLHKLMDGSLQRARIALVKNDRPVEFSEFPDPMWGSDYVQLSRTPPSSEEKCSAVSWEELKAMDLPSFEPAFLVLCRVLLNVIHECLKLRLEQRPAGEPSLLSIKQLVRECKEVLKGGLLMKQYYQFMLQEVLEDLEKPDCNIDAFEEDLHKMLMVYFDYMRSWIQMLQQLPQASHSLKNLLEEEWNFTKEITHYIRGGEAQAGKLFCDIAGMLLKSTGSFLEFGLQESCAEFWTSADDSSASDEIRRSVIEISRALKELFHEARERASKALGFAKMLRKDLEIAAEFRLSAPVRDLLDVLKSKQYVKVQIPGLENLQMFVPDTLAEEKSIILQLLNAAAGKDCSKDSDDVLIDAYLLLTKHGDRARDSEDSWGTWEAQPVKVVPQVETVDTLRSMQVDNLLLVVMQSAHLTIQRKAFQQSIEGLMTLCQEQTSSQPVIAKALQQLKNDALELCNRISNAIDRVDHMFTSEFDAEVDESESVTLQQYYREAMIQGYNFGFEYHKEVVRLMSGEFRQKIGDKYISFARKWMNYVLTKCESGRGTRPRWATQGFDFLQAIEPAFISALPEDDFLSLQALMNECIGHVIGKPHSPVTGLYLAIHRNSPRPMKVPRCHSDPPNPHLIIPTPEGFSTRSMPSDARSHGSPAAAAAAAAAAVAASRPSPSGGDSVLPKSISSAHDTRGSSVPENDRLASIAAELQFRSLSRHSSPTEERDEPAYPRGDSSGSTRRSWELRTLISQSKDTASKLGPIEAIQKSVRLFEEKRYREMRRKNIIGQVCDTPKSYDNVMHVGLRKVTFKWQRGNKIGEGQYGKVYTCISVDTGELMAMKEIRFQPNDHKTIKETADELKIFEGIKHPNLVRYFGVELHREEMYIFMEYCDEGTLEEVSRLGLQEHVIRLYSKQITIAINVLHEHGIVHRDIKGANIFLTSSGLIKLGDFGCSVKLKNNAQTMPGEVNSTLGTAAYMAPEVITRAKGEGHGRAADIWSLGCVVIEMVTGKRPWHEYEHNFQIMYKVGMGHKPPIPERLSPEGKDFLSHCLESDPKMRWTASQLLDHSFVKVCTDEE
Chain of UniProt P45984 (P45984 whole entry, looked up): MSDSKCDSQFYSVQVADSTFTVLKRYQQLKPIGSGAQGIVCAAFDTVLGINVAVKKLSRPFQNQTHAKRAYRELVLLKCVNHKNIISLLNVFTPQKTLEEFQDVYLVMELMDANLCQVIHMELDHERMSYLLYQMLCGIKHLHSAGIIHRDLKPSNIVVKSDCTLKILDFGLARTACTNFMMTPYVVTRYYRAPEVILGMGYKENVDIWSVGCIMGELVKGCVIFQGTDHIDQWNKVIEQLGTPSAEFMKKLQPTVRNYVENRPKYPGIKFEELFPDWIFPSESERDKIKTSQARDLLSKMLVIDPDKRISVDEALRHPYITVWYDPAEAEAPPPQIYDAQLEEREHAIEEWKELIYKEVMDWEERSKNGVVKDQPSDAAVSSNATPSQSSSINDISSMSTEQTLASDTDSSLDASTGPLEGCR

Target	log2 fold change [1]	log2 fold change [2]	log2 fold change [3]	log2 fold change [4]	log2 fold change [5]	log2 fold change [6]	log2 fold change [7]	log2 fold change [8]	log2 fold change [9]	log2 fold change [10]	log2 fold change [11]	log2 fold change [12]	log2 fold change [13]	log2 fold change [14]	log2 fold change [15]	log2 fold change [16]	log2 fold change [17]	log2 fold change [18]	log2 fold change [19]	log2 fold change [20]
LMNA (UniProt P02545)	-0.054	0.064	0.102	-0.231 (active)	-0.013	-0.098	0.069	-0.035	0.018	0.214 (active)	-0.011	-0.025	0.065	-0.116	0.097	-0.179	-0.04	-0.043	0.064	-0.069
MAPK9 (UniProt P45984)	0.006	-0.042	0.054	-0.068	0.023	-0.018	-0.013	-0.041	0.145	0.01	-0.112	0.003	-0.023	0.047	-0.044	0.134	0.042	0.04	0.015	-0.059
IMMT isoform 2 (UniProt Q16891)	-0.042	-0.152	0.046	-0.115	-0.003	-0.075	-0.019	-0.087	-0.034	-0.031	-0.081	0.11	-0.007	-0.002	0.144	-0.022	-0.037	0.037	0.065	0.066
MIA2 (UniProt Q96PC5)	0.001	0.015	0.006	-0.059	-0.077	-0.034	0.09	0.044	-0.01	0.011	-0.068	-0.029	-0.002	-0.048	-0.051	-0.038	-0.058	0.041	0.029	-0.046
LIAS (UniProt O43766)	0.035	0.03	0.039	0.075	0.043	0.086	-0.015	-0.08	0	-0.24	-0.034	-0.079	0.038	0.003	0.028	-0.059	-0.017	0.059	0.098	0.002
MIF (UniProt P14174)	-0.027	0.025	0.111	-0.048	0.197	0.079	-0.019	-0.025	-0.019	0.055	0.012	0.034	0.088	0	0.052	-0.052	0.067	0.076	-0.029	0.021
MAP3K4 isoform 2 (UniProt Q9Y6R4)	0.012	-0.256 (active)	0.042	-0.017	0.02	-0.054	0.026	0	0.02	0.021	-0.059	-0.095	0.008	0.221 (active)	0.534 (active)	0.027	-0.031	0.021	-0.032	0.016
MDN1 (UniProt Q9NU22)	-0.072	-0.135	0.094	0.002	0.024	-0.156	-0.052	0.063	-0.005	-0.117	-0.094	0	-0.15	-0.195	-0.245	-0.089	0.02	0.011	-0.052	-0.089
